# Measurements as given in the supplement of paper PMC11732987, “Enantioselective OTUD7B fragment discovery through chemoproteomics screening and high-throughput optimisation” (Communications Chemistry, 2025).
# Unmarked numbers belong to inactive results.
# Tests used:
# Assay in all cases: log2 ratio of Biotin-Ahx-Ub-VS probe labelling (fragment/DMSO); higher = less target engagement (more negative = stronger competition), active = hit call of the paper (q ≤ 0.05, log2 ratio ≤ -1)
# Conditions in all cases: compound concentration: 200 uM; treatment time: 3 h
# USP19 = target: T1, USP19 (UniProt O94966)
# T1 sequence (whole entry): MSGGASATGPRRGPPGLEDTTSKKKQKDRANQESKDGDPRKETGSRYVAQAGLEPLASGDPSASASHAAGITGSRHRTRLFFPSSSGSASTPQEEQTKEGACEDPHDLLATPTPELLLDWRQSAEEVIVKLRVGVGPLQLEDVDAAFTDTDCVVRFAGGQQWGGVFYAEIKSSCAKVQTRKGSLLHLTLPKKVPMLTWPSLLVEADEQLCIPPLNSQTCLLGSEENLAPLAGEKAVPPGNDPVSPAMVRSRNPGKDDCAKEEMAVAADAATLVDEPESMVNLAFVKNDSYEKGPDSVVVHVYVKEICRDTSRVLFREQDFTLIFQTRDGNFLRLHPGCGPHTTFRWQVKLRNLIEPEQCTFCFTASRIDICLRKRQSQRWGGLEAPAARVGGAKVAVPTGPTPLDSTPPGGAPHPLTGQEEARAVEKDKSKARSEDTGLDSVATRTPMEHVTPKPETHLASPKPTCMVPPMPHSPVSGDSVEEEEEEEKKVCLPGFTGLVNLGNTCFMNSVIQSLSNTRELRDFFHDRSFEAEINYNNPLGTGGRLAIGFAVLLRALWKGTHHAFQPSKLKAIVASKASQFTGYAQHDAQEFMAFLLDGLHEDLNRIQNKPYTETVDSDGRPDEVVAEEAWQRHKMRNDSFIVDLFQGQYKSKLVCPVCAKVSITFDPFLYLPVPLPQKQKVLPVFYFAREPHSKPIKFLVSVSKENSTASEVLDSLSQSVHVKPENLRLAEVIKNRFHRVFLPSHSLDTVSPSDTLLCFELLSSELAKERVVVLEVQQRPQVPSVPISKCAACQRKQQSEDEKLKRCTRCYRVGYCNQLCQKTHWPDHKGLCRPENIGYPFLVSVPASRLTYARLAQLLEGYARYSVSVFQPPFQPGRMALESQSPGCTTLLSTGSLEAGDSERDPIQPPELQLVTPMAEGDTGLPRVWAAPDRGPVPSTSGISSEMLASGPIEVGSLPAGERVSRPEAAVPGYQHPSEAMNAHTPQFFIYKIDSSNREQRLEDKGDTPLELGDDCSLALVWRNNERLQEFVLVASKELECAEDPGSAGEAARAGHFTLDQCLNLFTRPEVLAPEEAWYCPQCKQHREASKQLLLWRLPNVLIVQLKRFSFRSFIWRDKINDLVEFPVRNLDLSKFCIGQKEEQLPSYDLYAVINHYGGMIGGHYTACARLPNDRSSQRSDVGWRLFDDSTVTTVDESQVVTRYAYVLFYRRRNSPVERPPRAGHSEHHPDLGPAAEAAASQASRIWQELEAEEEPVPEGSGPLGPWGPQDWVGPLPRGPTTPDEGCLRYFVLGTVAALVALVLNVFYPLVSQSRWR
# Summary of the method: (§1)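 Labelling with Biotin-Ahx-Ub-VS (0.5 µM final, 1 h) followed a 3 h triplicate treatment of HEK293T lysate (495 µg per sample, Tris/CHAPS/IGEPAL buffer with protease inhibitors) with fragment at 200 µM or vehicle. Labelled DUBs were NeutrAvidin-enriched, digested with LysC and trypsin, and run by diaPASEF LC-MS/MS. The values, average log2 fragment/vehicle ratios by unpaired t-test, come from global-median-normalised Spectronaut label-free quantities. Proteins with ≥2 unique peptides were used.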
# USP22 = target: T2, USP22 (UniProt Q9UPT9)
# T2 sequence (whole entry): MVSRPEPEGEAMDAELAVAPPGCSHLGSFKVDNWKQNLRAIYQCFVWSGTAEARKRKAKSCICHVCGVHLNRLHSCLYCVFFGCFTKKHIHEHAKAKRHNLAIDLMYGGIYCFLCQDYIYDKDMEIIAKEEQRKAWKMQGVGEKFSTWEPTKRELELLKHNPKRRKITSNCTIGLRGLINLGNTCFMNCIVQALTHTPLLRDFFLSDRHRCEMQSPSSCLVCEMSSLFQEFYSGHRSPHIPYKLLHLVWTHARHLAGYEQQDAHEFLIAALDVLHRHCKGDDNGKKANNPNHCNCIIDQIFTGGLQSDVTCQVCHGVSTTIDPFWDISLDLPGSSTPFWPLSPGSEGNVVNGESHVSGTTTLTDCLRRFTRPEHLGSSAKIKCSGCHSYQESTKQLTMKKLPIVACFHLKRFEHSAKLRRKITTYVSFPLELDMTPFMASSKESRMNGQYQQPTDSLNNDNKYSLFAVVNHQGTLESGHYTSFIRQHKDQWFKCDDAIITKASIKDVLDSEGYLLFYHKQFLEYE
# Summary of the method: as §1
# USP24 = USP24 (UniProt Q9UPU5)
# Sequence of USP24 (Q9UPU5 whole entry): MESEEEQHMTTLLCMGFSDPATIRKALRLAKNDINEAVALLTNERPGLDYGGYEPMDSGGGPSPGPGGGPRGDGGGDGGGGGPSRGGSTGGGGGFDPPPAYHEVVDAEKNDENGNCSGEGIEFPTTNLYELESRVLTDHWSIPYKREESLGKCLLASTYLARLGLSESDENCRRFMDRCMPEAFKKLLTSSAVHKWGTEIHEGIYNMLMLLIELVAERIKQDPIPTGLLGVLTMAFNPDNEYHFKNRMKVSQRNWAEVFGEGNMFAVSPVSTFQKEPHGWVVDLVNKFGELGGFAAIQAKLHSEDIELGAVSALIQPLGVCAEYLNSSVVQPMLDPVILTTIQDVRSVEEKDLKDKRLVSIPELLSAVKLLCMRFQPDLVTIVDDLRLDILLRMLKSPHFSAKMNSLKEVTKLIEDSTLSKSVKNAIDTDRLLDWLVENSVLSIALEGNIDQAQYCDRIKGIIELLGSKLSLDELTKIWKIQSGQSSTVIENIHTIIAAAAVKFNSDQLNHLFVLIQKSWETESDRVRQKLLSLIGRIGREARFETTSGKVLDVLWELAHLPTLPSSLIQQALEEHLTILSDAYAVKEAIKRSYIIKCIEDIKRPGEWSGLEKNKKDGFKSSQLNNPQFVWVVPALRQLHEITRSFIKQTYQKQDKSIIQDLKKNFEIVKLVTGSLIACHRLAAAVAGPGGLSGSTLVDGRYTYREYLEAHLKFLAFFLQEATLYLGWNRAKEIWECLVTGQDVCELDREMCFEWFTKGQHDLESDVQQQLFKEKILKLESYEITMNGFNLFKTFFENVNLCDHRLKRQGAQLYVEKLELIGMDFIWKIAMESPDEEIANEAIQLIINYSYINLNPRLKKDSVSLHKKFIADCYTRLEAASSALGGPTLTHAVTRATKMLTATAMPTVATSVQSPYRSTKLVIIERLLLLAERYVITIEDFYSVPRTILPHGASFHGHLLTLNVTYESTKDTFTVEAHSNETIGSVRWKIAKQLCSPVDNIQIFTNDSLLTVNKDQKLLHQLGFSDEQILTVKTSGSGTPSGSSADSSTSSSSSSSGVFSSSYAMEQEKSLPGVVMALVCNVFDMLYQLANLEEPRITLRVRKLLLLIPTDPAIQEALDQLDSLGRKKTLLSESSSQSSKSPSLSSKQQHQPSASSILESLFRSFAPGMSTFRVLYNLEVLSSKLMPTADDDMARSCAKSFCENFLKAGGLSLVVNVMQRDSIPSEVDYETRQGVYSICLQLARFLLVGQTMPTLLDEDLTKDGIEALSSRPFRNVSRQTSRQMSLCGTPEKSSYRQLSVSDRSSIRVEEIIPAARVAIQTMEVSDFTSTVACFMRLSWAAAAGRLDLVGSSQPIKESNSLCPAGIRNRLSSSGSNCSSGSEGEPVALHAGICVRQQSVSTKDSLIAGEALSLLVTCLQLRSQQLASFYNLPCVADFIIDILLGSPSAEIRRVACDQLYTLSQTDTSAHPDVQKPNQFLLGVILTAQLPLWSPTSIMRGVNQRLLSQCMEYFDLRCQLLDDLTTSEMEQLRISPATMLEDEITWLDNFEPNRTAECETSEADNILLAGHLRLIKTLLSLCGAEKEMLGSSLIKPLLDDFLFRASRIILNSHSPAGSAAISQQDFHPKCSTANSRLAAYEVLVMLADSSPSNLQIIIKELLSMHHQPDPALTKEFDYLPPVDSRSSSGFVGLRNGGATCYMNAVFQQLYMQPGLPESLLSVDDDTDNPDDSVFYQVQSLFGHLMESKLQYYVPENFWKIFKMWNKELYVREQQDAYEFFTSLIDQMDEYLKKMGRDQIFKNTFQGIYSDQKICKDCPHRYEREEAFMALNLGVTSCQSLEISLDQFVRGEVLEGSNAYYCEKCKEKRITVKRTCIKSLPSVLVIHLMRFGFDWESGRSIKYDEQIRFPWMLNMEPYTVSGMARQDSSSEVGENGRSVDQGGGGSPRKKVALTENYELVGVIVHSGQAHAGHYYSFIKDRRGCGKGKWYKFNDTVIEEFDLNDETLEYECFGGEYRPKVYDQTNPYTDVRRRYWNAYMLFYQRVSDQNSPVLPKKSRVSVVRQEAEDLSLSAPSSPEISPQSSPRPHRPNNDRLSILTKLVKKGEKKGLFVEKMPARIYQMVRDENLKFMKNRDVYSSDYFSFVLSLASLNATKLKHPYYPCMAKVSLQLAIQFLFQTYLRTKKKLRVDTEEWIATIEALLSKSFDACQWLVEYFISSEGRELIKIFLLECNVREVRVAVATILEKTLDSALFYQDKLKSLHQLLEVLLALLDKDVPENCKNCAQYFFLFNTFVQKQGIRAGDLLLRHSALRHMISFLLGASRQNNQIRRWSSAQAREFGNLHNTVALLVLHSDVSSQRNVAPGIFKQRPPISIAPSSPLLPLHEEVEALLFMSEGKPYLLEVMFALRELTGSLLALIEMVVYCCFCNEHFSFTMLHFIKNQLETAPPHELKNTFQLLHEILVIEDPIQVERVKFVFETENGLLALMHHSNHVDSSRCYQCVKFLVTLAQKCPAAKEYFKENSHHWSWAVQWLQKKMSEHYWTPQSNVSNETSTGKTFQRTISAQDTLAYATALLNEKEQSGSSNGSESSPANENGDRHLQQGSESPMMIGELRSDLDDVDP
# Summary of the method: as §1
# USP25 = target: T3, USP25 (UniProt Q9UHP3)
# T3 sequence (whole entry): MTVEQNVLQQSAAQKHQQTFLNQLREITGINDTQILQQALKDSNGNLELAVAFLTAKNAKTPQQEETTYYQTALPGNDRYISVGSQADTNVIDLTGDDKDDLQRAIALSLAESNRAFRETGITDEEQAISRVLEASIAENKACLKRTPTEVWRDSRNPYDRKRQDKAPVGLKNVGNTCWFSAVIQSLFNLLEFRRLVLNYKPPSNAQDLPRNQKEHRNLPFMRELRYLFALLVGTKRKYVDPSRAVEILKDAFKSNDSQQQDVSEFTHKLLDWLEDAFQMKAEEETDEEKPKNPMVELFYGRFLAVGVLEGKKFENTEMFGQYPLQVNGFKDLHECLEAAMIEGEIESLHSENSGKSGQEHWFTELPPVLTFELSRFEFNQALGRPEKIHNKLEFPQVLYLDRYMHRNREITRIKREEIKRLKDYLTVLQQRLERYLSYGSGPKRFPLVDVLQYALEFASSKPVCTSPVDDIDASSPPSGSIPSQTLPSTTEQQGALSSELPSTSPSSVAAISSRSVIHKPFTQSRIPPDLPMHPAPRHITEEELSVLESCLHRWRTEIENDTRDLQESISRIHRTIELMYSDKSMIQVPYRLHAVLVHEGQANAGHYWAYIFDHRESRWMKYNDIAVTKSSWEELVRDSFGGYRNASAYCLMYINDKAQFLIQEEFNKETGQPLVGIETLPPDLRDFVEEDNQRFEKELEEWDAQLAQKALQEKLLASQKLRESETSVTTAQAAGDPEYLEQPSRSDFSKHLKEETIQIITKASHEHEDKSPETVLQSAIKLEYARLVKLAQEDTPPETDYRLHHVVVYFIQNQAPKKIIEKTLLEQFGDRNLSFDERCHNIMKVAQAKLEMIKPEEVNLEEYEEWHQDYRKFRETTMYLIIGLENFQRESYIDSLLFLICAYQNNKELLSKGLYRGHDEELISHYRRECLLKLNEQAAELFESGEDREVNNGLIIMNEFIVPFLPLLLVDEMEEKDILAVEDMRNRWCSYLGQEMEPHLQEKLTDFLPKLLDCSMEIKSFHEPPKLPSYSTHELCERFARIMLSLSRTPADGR
# Summary of the method: as §1
# USP28 = target: T4, USP28 (UniProt Q96RU2)
# T4 sequence (whole entry): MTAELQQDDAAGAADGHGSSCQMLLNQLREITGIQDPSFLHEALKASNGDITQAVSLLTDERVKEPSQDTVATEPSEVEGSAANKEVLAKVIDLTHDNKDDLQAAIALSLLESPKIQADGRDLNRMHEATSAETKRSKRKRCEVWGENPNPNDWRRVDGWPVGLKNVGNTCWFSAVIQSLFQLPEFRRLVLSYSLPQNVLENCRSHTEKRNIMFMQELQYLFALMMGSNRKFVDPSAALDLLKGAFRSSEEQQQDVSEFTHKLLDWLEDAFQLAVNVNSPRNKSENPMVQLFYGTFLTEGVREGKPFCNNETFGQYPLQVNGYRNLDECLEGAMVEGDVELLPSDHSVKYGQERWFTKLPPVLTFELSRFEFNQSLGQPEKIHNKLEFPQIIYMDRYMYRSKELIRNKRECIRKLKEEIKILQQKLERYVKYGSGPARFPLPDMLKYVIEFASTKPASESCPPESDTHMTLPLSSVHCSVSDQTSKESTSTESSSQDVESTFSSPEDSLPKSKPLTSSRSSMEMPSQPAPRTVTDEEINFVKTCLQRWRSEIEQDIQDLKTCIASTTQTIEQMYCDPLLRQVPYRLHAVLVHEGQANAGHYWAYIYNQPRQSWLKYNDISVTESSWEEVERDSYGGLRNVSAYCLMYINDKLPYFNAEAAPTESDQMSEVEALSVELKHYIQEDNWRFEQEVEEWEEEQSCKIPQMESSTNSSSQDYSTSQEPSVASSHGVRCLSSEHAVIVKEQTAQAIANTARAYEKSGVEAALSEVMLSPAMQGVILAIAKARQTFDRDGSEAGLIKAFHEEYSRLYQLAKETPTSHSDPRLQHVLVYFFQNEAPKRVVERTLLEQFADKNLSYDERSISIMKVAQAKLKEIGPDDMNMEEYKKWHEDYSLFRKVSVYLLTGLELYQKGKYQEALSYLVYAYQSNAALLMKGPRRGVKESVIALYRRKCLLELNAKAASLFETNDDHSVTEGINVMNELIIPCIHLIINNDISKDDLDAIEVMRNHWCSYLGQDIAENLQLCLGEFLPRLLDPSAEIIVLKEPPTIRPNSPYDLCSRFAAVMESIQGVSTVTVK
# Summary of the method: as §1
compound,measurement,setting,value
CS(=O)(=O)c1ccc(NC(=O)CCl)cc1,log2 ratio of Biotin-Ahx-Ub-VS probe labelling,USP19,-0.223
same,log2 ratio of Biotin-Ahx-Ub-VS probe labelling,USP22,0.107
same,log2 ratio of Biotin-Ahx-Ub-VS probe labelling,USP24,-0.247
same,log2 ratio of Biotin-Ahx-Ub-VS probe labelling,USP25,-1.74 (active)
same,log2 ratio of Biotin-Ahx-Ub-VS probe labelling,USP28,-1.38 (active)
